From PubChem
In the library only some 11% were active in any assay of this set; here they are far more common.
G9a block: blocks human histone lysine methyltransferase G9a | actives 8.8% (n = 350,000) | Potency, µM (highest dose often 102 µM), actives largely listed as inhibitors | Q96KQ7 | AID 504332 | G9a H3K9 monomethylation, AlphaScreen, 2 h; further: nearly all actives have a fitted effect of over 75% in size
Target sequence (Q96KQ7 913-1193 limits assumed): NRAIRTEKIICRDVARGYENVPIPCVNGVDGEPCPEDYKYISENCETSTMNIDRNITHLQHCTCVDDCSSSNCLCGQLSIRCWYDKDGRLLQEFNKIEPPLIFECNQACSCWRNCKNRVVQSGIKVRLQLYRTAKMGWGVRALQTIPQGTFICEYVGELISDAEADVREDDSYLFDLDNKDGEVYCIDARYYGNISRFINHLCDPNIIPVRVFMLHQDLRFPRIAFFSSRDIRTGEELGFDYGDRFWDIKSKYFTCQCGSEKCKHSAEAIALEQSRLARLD
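Using a bead-based AlphaScreen, monomethylated H3K9 product from 2 h room-temperature reactions (G9a 20 nM, peptide 500 nM, SAM 20 uM) was detected with 0.5 ug/mL rabbit anti-H3K9me1 antibody.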
Tau fluor cs: counter-screen for tau fibril formation inhibitors | tau K18 P301L Alexa594 fluorescence, heparin fibrillization | Potency, µM (top dose mostly 57.7 µM) | actives 0.93% (n = 280,000) | AID 1463; further: nearly all actives have a fitted effect of over 55% in size
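Human tau K18 P301L (15 uM unlabeled, 0.24 uM Alexa 594-labeled) in 100 mM sodium acetate pH 7 with 20 uM heparin, 6 hr at 37 C. ThT 30 uM added, 1 hr ambient; Alexa 594 FP and total fluorescence read at 555/632 nm.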
Sfp inh: Sfp phosphopantetheinyl transferase inhibition; Q9F4F7; Biochemical Sfp PPTase activity, qHTS; Potency, µM, most hits filed as inhibitors; actives 3.5% (n = 310,000); AID 1490;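 further: the enzyme is Sfp with the accession as filed and its product quenches rhodamine fluorescence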
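Buffer: 50 mM Hepes-Na pH 7.6, 10 mM MgCl2, 0.01% Nonidet P-40, 0.01% BSA. Enzyme 15 nM, pre-exposed to compound 15 min; substrates then added and fluorescence change tracked over 30 min.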
Coupling enz: inhibits coupling enzyme system, counter-screen for aldolase hits. activity change, negative = inhibition, % at 58.2 µM, hits read low. actives 0.67% (n = 290,000). coupling enzyme system counterscreen, AmpLite Red fluorescence; in the data active means activity change below about -30%
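Activity here indicates interference with the coupling reaction, not aldolase inhibition. Compounds at 57.5 uM final met coupling enzymes for 10 min at RT; substrate and AmpLite Red detection followed, with a 525/598 nm fluorescence read after 20 min.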
Tau fibril FP: tau fibrillization inhibition (FP) | actives 0.39% (n = 280,000) | Potency, µM (top dose mostly 57.7 µM), actives largely listed as inhibitors | K18 P301L tau heparin fibrillization, Alexa594 FP, 6 h | P10636; further: nearly all actives have a fitted effect of over 55% in size
Target sequence (P10636 561-689 P618L limits assumed): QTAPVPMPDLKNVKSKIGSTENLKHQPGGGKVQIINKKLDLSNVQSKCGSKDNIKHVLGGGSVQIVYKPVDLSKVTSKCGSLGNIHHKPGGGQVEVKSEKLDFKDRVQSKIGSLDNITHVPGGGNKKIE
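K18 P301L tau (15 uM unlabeled/0.24 uM Alexa 594-labeled, final) + compound + heparin 20 uM final; 100 mM NaOAc pH 7; 6 hr 37 C; ThT 30 uM final added, 1 hr RT; FP ex 555/em 632 nm.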
Tau fibril ThT: blocks human tau fibril formation measured by thioflavin T; AID 1460; actives 2.1% (n = 270,000); P10636; Potency, µM (series often up to 57.4 µM), hits mostly inhibitors; recombinant tau K18 P301L (four-repeat tau fragment), heparin-induced fibrillization, ThT fluorescence; further: nearly all actives have a fitted effect of over 55% in size
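K18 P301L tau (15 uM + 0.24 uM Alexa 594-tagged), heparin 20 uM, NaOAc pH 7, 6 h 37 C; ThT 30 uM, 1 h RT, ex 450/em 510 nm.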
A number is an active result; [ ] = another dose, or the depositor's remark. Unless noted, the call rests on the fitted dose curve; in most records, active means well fitted curve in the direction sought with a large enough effect; inconclusive means small, poorly fitted or top-dose-only effect, or another doubt; inactive means no such curve, though single readings can be large; an effect the other way counts as inactive or inconclusive.

For O=C(O)Cc1ccc(C(=O)c2ccccc2F)s1 the results were G9a block 45µM, Tau fluor cs inactive, Sfp inh inactive, Coupling enz inactive, Tau fibril FP inactive and Tau fibril ThT inactive.
For CC(C)NCCOCCOc1ccc(Cl)cc1Br the results were G9a block inconclusive, Tau fluor cs inactive, Sfp inh inactive, Coupling enz inactive, Tau fibril FP inactive and Tau fibril ThT inactive.
Screening CCN=C1S/C(=C\c2cn(CC(=O)NCc3ccco3)c3ccccc23)C(=O)N1CC returned G9a block inactive, Sfp inh inconclusive and Coupling enz inactive.
`Cc1nc2c3ccccc3nc(NNC(=O)CCC(=O)O)n2n1` gave G9a block inconclusive, Tau fluor cs inactive, Tau fibril FP inactive and Tau fibril ThT inactive.
CN(CC(=O)Nc1ccc(F)c(F)c1F)C(=O)CCCc1nc2ccccc2c(=O)[nH]1 was read as G9a block inactive[12.7 µM].
`COc1ccc(/C=C/C(=O)OC(C)CN2CCOCC2)cc1` (centres undefined) gave Tau fluor cs inactive, Sfp inh inactive, Coupling enz inactive, Tau fibril FP inactive and Tau fibril ThT inactive.
`O=S(=O)(NCc1ccccn1)c1cc(Cl)ccc1Cl` gave G9a block 79µM, Sfp inh inactive and Coupling enz inactive.
Screening S=C(NCCCn1ccnc1)Nc1cccc(Cl)c1 returned G9a block 79µM, Tau fluor cs inactive, Sfp inh inactive, Coupling enz inactive, Tau fibril FP inactive and Tau fibril ThT inactive.
O=C(/C=C/c1ccco1)N1CCCC(c2ccccc2)C1 (centres undefined) was read as G9a block 40µM, Tau fluor cs inactive, Sfp inh inconclusive, Coupling enz inactive, Tau fibril FP inactive and Tau fibril ThT inconclusive.
For Cc1ccc(NC(=O)c2oc3ccccc3c2NC(=O)Cc2ccccc2)cc1 the results were G9a block inactive, Tau fluor cs inconclusive, Tau fibril FP inactive and Tau fibril ThT inactive.
`O=C(CCc1ccccc1)Nc1nccs1` gave G9a block inactive[0.501 µM], Sfp inh inactive and Coupling enz inactive.
For Cc1c(Cl)cccc1NC(=O)Cn1cc2c(n1)CCCC2 the results were G9a block inactive, Tau fluor cs inactive, Tau fibril FP inconclusive and Tau fibril ThT inactive.
`C/C(=N\Nc1ccc(Cl)c(C(=O)O)c1)c1cccc2ccccc12` gave G9a block 10µM, Sfp inh inactive and Coupling enz inactive.
`O=C1C=C(c2ccc3c(c2)oc2ccccc23)C[C@@H](c2ccc3c(c2)OCO3)C1` gave G9a block inactive[0.501 µM].
Screening NC(=S)N/N=C/c1ccccc1 returned G9a block inconclusive, Tau fluor cs inactive, Sfp inh inactive, Coupling enz inactive, Tau fibril FP inactive and Tau fibril ThT inactive.
Screening CCn1c(-c2cc3c(C(F)(F)F)nn(C)c3s2)n[nH]c1=S returned G9a block 5.6µM, Tau fluor cs inactive, Sfp inh 71µM, Coupling enz inactive, Tau fibril FP inactive and Tau fibril ThT inactive.
`COc1cc(/C=N/NC(=O)c2cc(-c3cccs3)nc3ccccc23)ccc1O` gave G9a block inactive, Tau fluor cs 18µM[quencher], Sfp inh inactive, Coupling enz inactive, Tau fibril FP inactive and Tau fibril ThT inconclusive.
CC1=C(C#N)C(c2cccnc2)C2=C(CCCC2=O)N1 (centres undefined) was read as G9a block inactive, Tau fluor cs inactive, Sfp inh inactive, Coupling enz inactive, Tau fibril FP inactive and Tau fibril ThT inactive.
Screening CC(=O)c1ccc2c(c1)C1C=CCC1C(c1cc3c(cc1Br)OCO3)N2 (centres undefined) returned G9a block inactive[2.33 µM].
Cc1ccsc1C(=O)OCc1nc2ccsc2c(=O)[nH]1 was read as G9a block inactive.
Screening CCC1CCCCN1C(=S)Nc1ccc(OC(F)F)cc1 (centres undefined) returned G9a block inactive, Tau fluor cs inactive, Sfp inh inconclusive, Coupling enz inactive, Tau fibril FP inactive and Tau fibril ThT inactive.
`Cc1nc2ccccc2n1/N=C/c1ccc([N+](=O)[O-])s1` gave G9a block 50µM, Tau fluor cs inactive, Sfp inh inactive, Coupling enz inactive, Tau fibril FP inactive and Tau fibril ThT inconclusive.
COC(=O)c1c(C)[nH]c(C(=O)CC#N)c1C was read as G9a block inactive, Tau fluor cs inactive, Sfp inh inactive, Coupling enz inactive, Tau fibril FP inactive and Tau fibril ThT inconclusive.
`Cc1nc2c(cnn2-c2ccccc2Cl)c(=O)n1-c1ccc(N2CCC(C)CC2)cc1` gave G9a block 50µM, Tau fluor cs inactive, Sfp inh inactive, Coupling enz inactive, Tau fibril FP inactive and Tau fibril ThT inactive.
Screening CC(=O)NCc1ccc(S(=O)(=O)N2CCCN(C)CC2)cc1 returned G9a block 79.4µM, Sfp inh inactive and Coupling enz inactive.
N#C/C(=C\c1ccccc1)C(=O)NCc1ccc(F)cc1 was read as G9a block inactive, Sfp inh inactive and Coupling enz inactive.
Screening CC(C)c1cccc2c([Si](C)(C)C)c3c(nc12)-c1cccc(=O)n1C3 returned Tau fluor cs inactive, Sfp inh 45µM, Coupling enz inactive, Tau fibril FP inactive and Tau fibril ThT inconclusive.
For O=c1c(-c2n[nH]c(=S)n2-c2ccccc2)cccn1Cc1cccc(Cl)c1 the results were G9a block 3.5µM, Tau fluor cs inactive, Sfp inh inactive, Coupling enz inactive, Tau fibril FP inactive and Tau fibril ThT inactive.
`COc1ccc(C(=O)CN2CCN(c3ncccn3)CC2)cc1` gave G9a block 8.9µM, Sfp inh 50µM and Coupling enz inactive.
